From PubChem BioAssay
KCNH2 3.1 block = qHTS for Inhibitors of KCHN2 3.1: Mutant qHTS | Potassium voltage-gated channel subfamily H member 2, brain isoform KCNH2 3.1 (human) | U2OS KCNH2 3.1, thallium flux FluxOr; hits give low values | activity change, % (tested at about 1.8 µM) | 340,000 compounds, 0.95% hits | AID 720553, 2013;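 active means maximum activity change below -70%; inconclusive means maximum activity change from -70% to -50%; inactive means maximum activity change above -50%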;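 further: thallium influx rate constant from kinetic fluorescence after stimulation buffer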
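Thallium flux via FluxOr fluorescence (Red40 quencher, 45 min loading) in U2OS cells virally expressing the KCNH2 3.1 isoform (1.77 x 10^8 /mL virus, overnight at 37 C). Rate constants from 2-min kinetic reads post-stimulation, normalised to positive and negative controls.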
KCNH2 WT inh = qHTS for Inhibitors of KCHN2 3.1: Wildtype qHTS; AID 720551, 2013; 340,000 compounds, 0.37% hits; activity change, % at 1.84 µM; U2OS, BacMam KCNH2, thallium flux FluxOr; hits give low values;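 active means maximum activity change below -70%; inconclusive means maximum activity change between -70% and -50%; inactive means maximum activity change above -50%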
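U2OS cells transduced with wild-type KCNH2 virus are loaded with FluxOr dye for 45 min, and thallium flux is measured in kinetic reads before and after stimulation buffer. Rate constants are normalized to DMSO controls.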
FBPA coupling cs = qHTS Assay for Inhibitors of Fructose-1,6-bisphosphate Aldolase from Giardia Lamblia: Coupling assay counterscreen | coupling enzyme system counterscreen, AmpLite Red fluorescence | activity change, negative = inhibition, % at 58.2 µM, hits read low | 290,000 compounds, 0.67% hits; in the data active means activity change below about -30%
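First, compound is pin-transferred into glyceraldehyde-3-phosphate coupling-enzyme reagent at 57.5 uM final and held 10 min at RT. Next, substrate, coupling system and AmpLite Red are added. After 20 min RT, fluorescence (525/598 nm) is read.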
Giardia killer = Small Molecules that selectively kill Giardia lamblia: qHTS; Giardia lamblia trophozoite viability; activity change, % at 7.66 µM, hits read low; 340,000 compounds, 0.15% hits; in the data active means activity change below about -80%; inconclusive means between about -30% and that limit;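 further: parasites exposed to compound for two days anaerobically before the ATP read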
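Viability, read as ATP luminescence: trophozoites at 100 cells/well, compound added, 48 hrs anaerobic at 37 deg C, then 15-30 min room-temperature development before reading.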
USP1 inh = Inhibitors of USP1/UAF1: Primary Screen; recombinant USP1/UAF1, Ub-Rhodamine cleavage fluorescence; Potency, µM (top dose mostly 57.1 µM), inactives show top-dose activity change, negative = inhibition, actives largely listed as inhibitors; 390,000 compounds, 0.23% hits; active means well fitted inhibition curve with a large enough effect; inconclusive means small, poorly fitted or top-dose-only effect; inactive means no such curve, though single readings can be large or run the other way; further: potency means the concentration at half of the fitted maximal effect; nearly all actives have a fitted effect of over 60% in size
Target sequence (O94782 whole entry, looked up): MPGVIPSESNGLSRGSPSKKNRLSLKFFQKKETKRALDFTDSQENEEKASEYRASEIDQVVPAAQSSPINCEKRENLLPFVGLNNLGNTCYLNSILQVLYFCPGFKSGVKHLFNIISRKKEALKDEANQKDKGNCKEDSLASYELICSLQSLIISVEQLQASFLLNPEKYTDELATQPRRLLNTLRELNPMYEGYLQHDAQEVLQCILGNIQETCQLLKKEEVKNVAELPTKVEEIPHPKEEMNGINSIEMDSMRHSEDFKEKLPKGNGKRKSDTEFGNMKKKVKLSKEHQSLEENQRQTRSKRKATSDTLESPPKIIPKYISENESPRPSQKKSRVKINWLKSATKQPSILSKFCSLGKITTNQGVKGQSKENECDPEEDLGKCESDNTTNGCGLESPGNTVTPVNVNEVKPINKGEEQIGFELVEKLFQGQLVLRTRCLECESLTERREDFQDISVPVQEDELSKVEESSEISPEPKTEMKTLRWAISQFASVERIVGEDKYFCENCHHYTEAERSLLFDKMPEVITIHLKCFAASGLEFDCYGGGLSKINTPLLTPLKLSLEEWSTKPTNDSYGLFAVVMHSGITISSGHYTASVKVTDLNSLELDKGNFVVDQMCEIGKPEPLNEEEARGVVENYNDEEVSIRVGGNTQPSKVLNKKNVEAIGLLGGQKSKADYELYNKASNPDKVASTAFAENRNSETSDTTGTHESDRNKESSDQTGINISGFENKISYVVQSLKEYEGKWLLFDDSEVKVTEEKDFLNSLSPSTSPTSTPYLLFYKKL
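USP1/UAF1 complex (1 nM) preincubated 15 min at room temperature with compound, then Ub-Rho substrate (150 nM final) added. Kinetic fluorescence at 480/540 nm over 6 reads at 60 s intervals; 50 mM HEPES pH 7.8, 0.5 mM EDTA, 0.1 mg/ml BSA, 1 mM TCEP, 0.01% Tween-20.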
* = called active by the depositor; ? = inconclusive; . = no result shown. Shown are actives, neighbours in structure and some others; about 1.7% of the full set was active somewhere. On the % scale 0 is the no-effect control and ±100 the full control effect.

SMILES	KCNH2 3.1 block	KCNH2 WT inh	FBPA coupling cs	Giardia killer	USP1 inh
CCN(CC(=O)Nc1c(C(=O)OC)[nH]c2ccc(C)cc12)c1ccc2c(c1)OCO2	9	-2	-38*	-7	-22%
COc1c(C)cc(S(=O)(=O)N2CCOCC2)c(C)c1C	-172*	-4	1	-15	-6%
Cn1c([N+](=O)[O-])cnc1COC(N)=O	-3	-13	4	-90*	16%
CCOc1cc(N2CCOCC2)c(OCC)cc1NC1=NCCCCC1	33	1	-32*	-5	-32%
COc1ccc(NC(=O)/C(C#N)=C\c2ccc(N3CCOCC3)o2)cc1	-9	-1	0	-19	?
COc1ccc(C(CCNC(C)c2ccccc2)c2ccc(F)cc2)cc1 (configuration not stated)	-2	-76*	3	33	-3%
CCC(C)NC(=O)CCCc1nnc2n(CC(C)C)c(=O)c3sccc3n12 (configuration not stated)	.	.	.	.	-11%
CCN1CCN(c2cc(C)c3cc(NC(=S)N(C)Cc4ccccc4)ccc3n2)CC1	-70*	-7	0	17	-19%
Cc1ccc(F)cc1NC(=O)Cn1c(=O)nc(-c2ccccc2F)c2cc(Cl)ccc21	.	.	.	.	-20%
O=C(O)Cc1c(Cl)ccc(Cl)c1Cl	.	.	4	.	.
CCN(CC)CCNc1cc(C)nc2c1C(=O)C(=O)C=C2N1CCCCC1	7	-1	-64*	-1	-16%
O=[N+]([O-])c1ccc(/C=N/Nc2nc(N3CCCC3)nc(N3CCCC3)n2)o1	-2	10	-6	-95*	-20%
COc1cc(C2Nc3ccccc3C(=O)N2Cc2ccco2)cc(OC)c1OC (configuration not stated)	.	.	.	-18	.
Clc1ccc(Cl)c(OCCCCNCc2ccccc2)c1	-93*	1	1	7	4%
CCOc1ccc(-n2ccnc2SCC(=O)Nc2nc3ccc(C)cc3s2)cc1	.	.	.	.	1%
CCOc1ccccc1N1CCN(C(=O)C2c3ccccc3Oc3ccccc32)CC1	-2	19	9	4	-13%
O=C(CNC1CCCCCC1)Nc1ccccc1N1CCCCC1	12	-1	-3	0	-19%
O=C([O-])[C@@H]1[O][Sb+]([O][Sb+]2[O][C@H]([C@H](O)CO)[C@H](O)[C@H](C(=O)[O-])[O]2)[O][C@H]([C@H](O)CO)[C@@H]1O	.	.	1	.	.
Cc1nc(NCCO)c2nc(-c3ccccc3)n(CCN(C)C)c2n1	.	.	1	.	.
CNC(=O)C1CCC(Cn2c(=O)c3sccc3n(CC(=O)NCc3ccccc3)c2=O)CC1 (configuration not stated)	.	.	.	.	-5%
O=C1c2ccccc2C(=O)c2c1ncn2-c1ccccc1	6	-1	-36*	-6	?
CC1=CC(=Nc2c(C)n(C)n(-c3ccccc3)c2=O)C=CC1=O	.	.	-46*	.	.
COc1ccc(-c2cc(C3CCN(Cc4ccc([N+](=O)[O-])cc4)CC3)[nH]n2)cc1	-112*	-87*	0	-16	-21%
O=C(N/N=C/c1ccc([N+](=O)[O-])s1)c1ccncc1	.	7	1	?	-10%
CC1CC(=O)c2c(cc3c(-c4c(O)cc(O)c5c(O)c6c(cc45)OC(C)CC6=O)c(O)cc(O)c3c2O)O1 (configuration not stated)	8	5	-8	?	32µM*
SMILES	KCNH2 3.1 block	KCNH2 WT inh	FBPA coupling cs	Giardia killer	USP1 inh
CCN1CCN(Cc2c(O)ccc3c(=O)c(-c4ccccc4OC)coc23)CC1	4	-9	0	3	-9%
Cc1ccc(NC(=O)Nc2ccno2)cc1	-112*	1	0	1	2%
Cc1csc2nc(CSc3nc4ccccc4o3)cn12	-17	2	-51*	13	-6%
CCOc1cc(-c2nc(-c3ccc(Br)cc3)no2)cc(OCC)c1OCC	.	.	.	.	9%
Cc1cc(N2CCN(C)CC2)nc2ccc(NC(=S)N3CCN(c4ccc(F)cc4)CC3)cc12	-36	30	1	-85*	-8%
COc1ccc(NC(=O)N(C)C[C@H]2OCCCC[C@H](C)Oc3ccc(NC(=O)Nc4ccc5c(c4)OCO5)cc3C(=O)N([C@@H](C)CO)C[C@@H]2C)cc1	-5	-18	.	.	8%
Cn1cc(C(=O)O)c(=O)c2cc(S(=O)(=O)N3CCCCC3)ccc21	.	.	.	.	-4%
Nc1ncc(O)c(N)n1	.	.	-1	.	.
COc1ccc(N2CCN(c3cc(C)c4ccc(O)cc4n3)CC2)cc1	-26	36	1	7	-28%
Cc1ccc2c(c1)cc(CN(Cc1ccc3c(c1)OCO3)C(=O)c1cnccn1)c1nnnn12	-96*	0	0	-8	-15%
Cc1ccsc1C1C2=C(CC(C)(C)CC2=O)Nc2ncnn21 (configuration not stated)	3	1	-2	-12	-13%
CCOC(=O)CNC(=O)N1C[C@H]2CON(C)[C@H]2C[C@H]1c1ccccc1Br	10	-1	.	.	-7%
CC(=O)N(C)C1=C(O)c2ccccc2C(=O)C1=O	4	-20	.	18	?
Cc1ccc(-c2csc(NC(=O)c3ccc4c(=O)n5c(nc4c3)CCCCC5)n2)cc1	-10	-77*	1	17	-1%
CC(=O)Nc1sc(/C(C#N)=C\c2cccc(Cl)c2)nc1-c1ccc(C)cc1	-70*	-46	-6	-6	?
CCSC(=O)N=Nc1ccc(O)cc1	-3	-7	.	16	32µM*
CN(c1ccccc1)S(=O)(=O)c1ccc(Cl)c(C(=O)NC2=NCCS2)c1	2	31	-2	28	0%
COc1ccc(C(=O)NCC(=O)OCc2cc(=O)n3nc(C4CCCCC4)sc3n2)cc1	.	.	.	.	-19%
O=C(NC1CCCCCC1)c1cccs1	-3	-83*	-9	-20	-8%
O=S(=O)(c1ccccc1)N1CCN=C1SCc1ccc(Cl)c(Cl)c1	12	11	-5	17	-9%
Cc1cc(C(=O)N/N=C/c2ccc([N+](=O)[O-])s2)n[nH]1	-17	-19	3	-90*	-16%
O=C(COc1ccc(Cl)cc1)NCC(c1cccs1)S(=O)(=O)c1ccc(F)cc1 (configuration not stated)	.	.	.	.	-3%
Cc1ccc(CN2C3CCCC2CC(NC(=O)c2ccc(F)cc2)C3)cc1 (configuration not stated)	-80*	?	-2	16	-7%
O=C(Cn1ncc2c([nH]c3ccccc32)c1=O)Nc1cc(F)ccc1F	.	.	.	.	-24%
O=C(c1ccc2nc(-c3ccco3)c(-c3ccco3)nc2c1)N1CCN(c2ccccc2)CC1	-4	11	-40*	-2	-20%
